Hit rate of the full screen: of about 48,000 compounds, about 13,000 (27%) showed an effect of 50% or more. The list shows a part of the results.
test system: Wolbachia pipientis; assay: Anti-Wolbachia Cell-Based Screen; format: functional; parameters: scale not given: in the data most compounds retested in dose-response had high values; settings: 5 µM

| SMILES | Percent Effect [%] |
| --- | --- |
| CCC(C(=O)NC1CCN(S(C)(=O)=O)CC1)n1cccn1 (stereo not drawn) | -1.013 |
| CCC(CO)N(Cc1cccs1)C(=O)Cc1ccncc1 (stereo not drawn) | -5.56 |
| CCc1nc(CN(C)C2CCN(CCS(C)(=O)=O)C2)no1 (stereo not drawn) | 2.202 |
| CC(C)N(CCNC(=O)c1ccc(S(=O)(=O)NC2CC2)cc1)C(C)C | -4.232 |
| COCCn1cc(C(=O)N2CCCC2c2noc(C)n2)ccc1=O (stereo not drawn) | 10.03 |
| Cc1nc(NCCc2ccc(Cl)cc2)cc(C(=O)N2CCOCC2)n1 | 8.895 |
| CO[C@H]1CN(C(=O)c2cccc(C)n2)CC[C@@]12CCCO2 | 114.9 |
| NCCO[C@H]1C[C@@H](O)C12CCN(C(=O)CCOc1ccccc1)CC2 | -12.3 |
| Cn1cc(CNc2ccc(F)c(N3CCCS3(=O)=O)c2)cn1 | -4.512 |
| CCc1nc(N)nc(N2CCCC3(CCOCC3)C2)c1C | 10.4 |
| Cc1csc(CNC(=O)N(C)Cc2nnc3n2CCC3)n1 | -16.98 |
| O=C([C@@H]1COC[C@H]2CN(C3CCCCC3)C[C@H]21)N1CCOCC1 | -4.013 |
| CNc1cc(N2CCCC2CNCc2ccccn2)ncn1 (stereo not drawn) | -5.969 |
| CCOC[C@H]1CC[C@H]2[C@H](CCN2S(=O)(=O)Cc2ccccc2)O1 | -6.562 |
| N#Cc1ccccc1NC(=O)c1ccc2c(c1)OCO2 | 136.5 |
| O=C(CCCc1ccccc1)N1CCC(Nc2cccnn2)CC1 | 109.6 |
| CC(C)OCCCNC(=O)CS(=O)(=O)Cc1ccc(C(C)C)cc1 | 60.49 |
| Cc1cc(C2NC(=O)CN2Cc2ccc(Br)cc2)cc(C)c1O (stereo not drawn) | 98.83 |
| CC(C)c1nccc(C2CC(=O)Nc3n[nH]c(C4CCC4)c32)n1 (stereo not drawn) | 111.7 |
| CCOc1ncccc1NC(=O)N1CCOCC1C (stereo not drawn) | -9.997 |
| OCc1cn(CC2CCN(C3CCSC3)CC2)nn1 (stereo not drawn) | -25.36 |
| COCCNC(=O)C(C)S(=O)(=O)c1ccc(OC)cc1 (stereo not drawn) | -5.557 |
| COCC(=O)Nc1ccc(-c2noc([C@@H]3CCCN3CC(C)C)n2)cn1 | 49.09 |
| Cc1ccc(-n2ncc(C(=O)N(C)C3CCN(C)CC3)c2N)cc1C | 137.5 |
| CCC(O)CN1CCN(C(=O)c2cccn2Cc2cccs2)CC1 (stereo not drawn) | -10.05 |
| Cc1ncncc1C(=O)N1CCCC(n2ccnc2C)C1 (stereo not drawn) | 90.56 |
| CCn1nc2c(cc1=O)CN(CCOc1cccc(C#N)c1)CC2 | -9.961 |

| SMILES | Percent Effect [%] |
| --- | --- |
| O=S(=O)(Nc1ccc(N2CCOCC2)cc1)c1cccc(F)c1 | 2.423 |
| CCC(C(=O)NCc1ccncc1)N(c1ccc(OC)cc1)S(C)(=O)=O (stereo not drawn) | -7.147 |
| Cc1ccc(-c2n[nH]cc2CNCC2CCS(=O)(=O)C2)o1 (stereo not drawn) | -39.75 |
| CN(C)CCCNC(=O)c1ccccc1NC(=O)c1ccccc1Cl | 105.1 |
| FC1(F)CCN(Cc2ccncc2)CC12CCN(c1cccnc1)C2.O=C(O)C(F)(F)F.O=C(O)C(F)(F)F.O=C(O)C(F)(F)F (stereo not drawn) | 90.74 |
| Cc1ccc(-c2nc(CNc3ccc(C(N)=O)c(C)c3)cs2)o1 | 16.54 |
| COCCNC(=O)C1CCCN1S(=O)(=O)c1sc(=O)[nH]c1C (stereo not drawn) | -10.99 |
| Cc1cc(CSc2ccccn2)on1 | -1.483 |
| CC(=O)N1CCCN(C(=O)Cc2ccc3c(c2)OCO3)CC1 | 1.177 |
| Cc1ccc2c(n1)N(C)CCN(C(=O)NC(C)C)C2.O=C(O)C(F)(F)F | -4.064 |
| Cc1nc(CN2CCN(C(=O)CCc3cccnc3)CC2)no1 | -0.7807 |
| CN1CC2(CCN(C(=O)c3coc4c3C(=O)CCC4)C2)OC1=O (stereo not drawn) | -2.236 |
| CC(C)c1noc(C(C)N2CCN(CCN3CCCC3=O)CC2)n1 (stereo not drawn) | -2.358 |
| Cc1cnc(NS(=O)(=O)c2cccc(C#N)c2)s1 | -4.999 |
| Cc1ccc(NC(=O)N(C)C)c(C(=O)OCC(=O)NC(C)C(C)C)c1 (stereo not drawn) | -0.8117 |
| COCCOCCC(=O)N1CCC(c2ccccc2C)C1 (stereo not drawn) | -9.058 |
| CCOc1cccc2c1OCC(=O)N(c1ccc3c(c1)OCO3)C2 | 112.1 |
| Cc1csc(C2(NC(=O)NCCN3CCOCC3)CCC2)n1 | -15.32 |
| CCCN(CCC)S(=O)(=O)c1cc(NC(C)=O)ccc1C | 31.01 |
| CN1N=C(C(=O)Nc2cc(F)ccc2OCC2CCCO2)CCC1=O (stereo not drawn) | 0.7919 |
| COc1ccc(-c2c(C(C)C)nn3c(=N)c(C#N)n[nH]c23)cc1 | 89.55 |
| CCOc1ccc(CNC(=O)c2cnc(OC)nc2)cc1 | -7.599 |
| NC(=O)c1cnc(NCC(=O)NCc2ccco2)c(Cl)c1 | -1.038 |
| COc1cccc2cc(CNCc3ccnc(N4CCCCC4)c3)oc12 | 98.43 |
| CC(C)CCN1CCc2cc(C(=O)N(C)C)c(NCC3CC3)nc2CC1.O=C(O)C(F)(F)F.O=C(O)C(F)(F)F | 98.43 |
| Cc1ccc2nc3n(c2c1)[C@@H](CNCc1nccs1)COC3 | -1.407 |

Source: ChEMBL document CHEMBL3988442, “University of Dundee, Small-Polar-MMV Screening Library” (2021)
